In ChEMBL document CHEMBL4513216, “Probing the Open Global Health Chemical Diversity Library for Multistage-Active Starting Points for Next-Generation Antimalarials” (ACS Infect Dis, 2020):
In all, about 68,000 compounds went through this assay and about 2,700 (4%) showed an effect of 50% or more. This excerpt belongs to a sample that is enriched for strong results.

These compounds were tested on Plasmodium berghei (assay: Screen against P. berghei liver stage (PbLuc), transformed with Luciferase, at 2uM). Conditions: tested at 2 uM.
Assay type: functional, HepG2

Compound	INHIBITION [%]
COCCN(Cc1ccoc1)S(=O)(=O)c1ccc(OC)c(Cl)c1	1.04
CSCC(CCO)NC(=O)Nc1cccc(Br)c1C (stereo unspecified)	-29.43
CCN(CC)S(=O)(=O)N1C[C@@H](O)[C@H](Oc2cccc(F)c2)C1	16.01
NC(=O)CC1CCN(CC(O)c2ccc(Br)cc2)CC1 (stereo unspecified)	-58.06
Cc1cc(-c2cnc(C)nc2CN(C)C(=O)c2ccccn2)on1	-0.54
CC(C)n1[nH]c(=O)c2c1NC(=O)CC2c1cccnc1 (stereo unspecified)	-35.44
Cc1cnn(CC2CN(CC(=O)N(C)Cc3ccsc3)CCO2)c1 (stereo unspecified)	47.84
COc1cccc2c1ccn2CCNC(=O)CC(C)C	-55.67
Cc1cc(N(C)C)nc(N2CCn3c(C)nnc3C2)n1	29.13
Cc1cc(CN2CCN(C(=O)CCCc3nc(C(C)C)no3)CC2)on1	26.06
Cc1cccc(-c2noc(CN3CCCC(Cn4cncn4)C3)n2)c1 (stereo unspecified)	54.85
CCN1CCC(CNC(=O)C(c2ccccc2F)N(C)C)(N(C)C)CC1 (stereo unspecified)	46.58
Cc1cnn(CC2CN(C=C3NN=C(c4occc4C)O3)CCO2)c1 (stereo unspecified)	-32.2
CC(C)CC(=O)NS(=O)(=O)c1ccc2c(c1)OCCCO2	-32.2
Cc1cncc(C(=O)N2CCCC(O)(CN3CCCC3)C2)c1 (stereo unspecified)	-22.01
CNc1cc(C)nc(NC2CCCN(C3Cc4ccccc4C3)C2)n1 (stereo unspecified)	8.26
CNC(=O)C1(CCCc2ccncc2)CCCN1 (stereo unspecified)	-0.51
CCCc1cc(CNC2CCN(c3nc(C)cc(C)n3)CC2)on1	58.59
O=C(CC1CCc2ccccc21)NC1(C(=O)O)CCCC1 (stereo unspecified)	16.93
CCN(Cc1cccc(C(N)=O)c1)c1ccccc1	36.74
CCOC(=O)N1C[C@@H]2CC[C@H]1CN(Cc1ccccc1)C2	18.19
CN(C)CCCNCCC(Cc1ccccc1)C1CCOC(C)(C)C1 (stereo unspecified)	-18.52

Compound	INHIBITION [%]
Cc1cccc(C(=O)N2CCO[C@H]3[C@H](OCCN(C)C)CC[C@@H]32)n1	19.98
O=C(NCC1CCN(c2ncccn2)CC1)c1cnccn1	26.66
CCc1nc(C(=O)N2CCCCC2)nn1-c1ccccc1Cl	-41.76
Cc1cccc2c1OCCCC2NCc1nccn1Cc1ccccc1 (stereo unspecified)	21.72
O=C(c1ccccn1)N1CCCC(c2nccn2CC2CCC2)C1 (stereo unspecified)	14.41
CSCC(C)(O)CNc1cccc(F)c1C#N (stereo unspecified)	52.6
CN(C)c1nccc(N(C)C2CCOCC2)n1	19.59
CCN1CCCC1CN(Cc1ccon1)CC1CCN(CCOC)CC1 (stereo unspecified)	55.66
CN1CCN(CCCNC(=O)CCc2nc3cc(Br)cnc3[nH]2)CC1	12.87
Cc1ccc(-n2cc3[nH]c(=O)[nH]n3c2=O)cc1	-15.37
CCC=C(C)C(=O)NCc1ccnc(OC2CCOCC2)c1	4.54
CCC(=O)N1CCCC(C(=O)c2cnn(-c3ccc(F)cc3)c2N)C1 (stereo unspecified)	-4.78
CCN(Cc1ccoc1)C(=O)C1CCN(C(=O)OC(C)(C)C)C1 (stereo unspecified)	30.25
CCn1nc(C)c(CNCCn2cc(C)cn2)c1C	-0.98
Cc1cnn(CC2CCCCN2C(=O)CN(C)C2CC2)c1 (stereo unspecified)	21.31
CC1c2ncc(CNC(=O)C3CC3)n2CCN1CC1CCC1 (stereo unspecified)	35.07
CCCc1cc(NCCC2CCCOC2)n2nccc2n1 (stereo unspecified)	50.41
CS(=O)(=O)CCCC(=O)Nc1cc(Cl)c(Cl)cn1	59.08
CCn1cnnc1CCNC(=O)c1ccc(Br)cc1F	-13.8
Cc1occc1C(=O)N1CCC2(CCCN(Cc3nccs3)C2)C1 (stereo unspecified)	50.61
CCC(C)Oc1cc(C(=O)Nc2nc(C)ns2)ccn1 (stereo unspecified)	52.98
COc1ccc2c(C)c(C(=O)NCC3CN(S(C)(=O)=O)CCO3)oc2c1 (stereo unspecified)	60.71

Compound	INHIBITION [%]
N#CCCNC(=O)CSc1cc(F)ccc1F	51.83
CC(C(=O)N1CCC(Nc2cccnn2)CC1)n1ccnc1 (stereo unspecified)	-12.48
O=C(Nc1cccc(CNCc2cccnc2)c1)C1CCCC1	14.53
c1ccc(-c2nc(CNC3CCc4ncnn4C3)cs2)cc1 (stereo unspecified)	-7.88
CCN1CCN(C2CCN(Cc3nnc(C4CC4)o3)CC2)C1=O	-8.9
CN(C)S(=O)(=O)N1CCC[C@]2(C[C@@H](Oc3ccccn3)CO2)C1	19.61
CSc1ccc(C(=O)C2CCCN(C(=O)CCCn3cncn3)C2)cc1 (stereo unspecified)	49.98
CC(C)(C)NC(=O)C1CSCN1S(=O)(=O)c1cccc(F)c1 (stereo unspecified)	7.74
CCn1cc(CNc2ccc(F)c(F)c2)cn1	-11.55
O=C(NCC1CC1)C1CN(C(=O)c2cccs2)CC12CCOCC2 (stereo unspecified)	-4.92
N#Cc1ccc(OC2CCN(CC(=O)NCC3CCCO3)CC2)cc1 (stereo unspecified)	-27.4
Fc1ccc(-c2c[nH]c([C@@H]3COCCN3)n2)cc1	32.59
CCc1n[nH]c(C2CN(Cc3csc(COC)n3)CCO2)n1 (stereo unspecified)	12.58
O=C(c1ccc(S(=O)(=O)N2CCSCC2)cc1)N1CCC(O)C1 (stereo unspecified)	-57.76
CNc1nc2c(c(C(=O)N3CCCC3)n1)CN(Cc1cc(C)no1)CC2	10.63
CCc1nnsc1C(=O)NCc1c(C)nn(CCOC)c1C	24.05
CS(=O)(=O)NCCCNC(=O)c1cccnc1O	-55.03
Cc1cc(NC(=O)C(C#N)Cc2cnn(C)c2C)no1 (stereo unspecified)	-11.32
Cc1cc(CNCc2c(C)nn(C)c2N2CCOCC2)no1	65.77
COc1cc(N2CCC3(CC2)CC(N2CCOCC2)CO3)ncn1 (stereo unspecified)	34.24
CCc1nc(CN2CCCN(c3ncnc4ccccc34)CC2)no1	-50.34
Cc1cnc(NC(=O)c2ccc(-n3ncc(C#N)c3N)cc2)s1	-50.69
